In ChEMBL document CHEMBL1961873, “Compounds: GSK PKIS; Assays: Nanosyn kinase panel” (2012):
Values joined by “and” are separate entries in the source; they are usually repeats but may differ in a detail not shown here. Equal entries are not always repeated.

Columns and labels:
[1] = biological target: High affinity nerve growth factor receptor (Homo sapiens) (UniProt P04629); details: at 1 µM;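 note: each value is the mean percent inhibition of TRKA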
[2] = biological target: BDNF/NT-3 growth factors receptor (Homo sapiens) (UniProt Q16620); details: at 0.1 µM
[3] = biological target: BDNF/NT-3 growth factors receptor (Homo sapiens) (UniProt Q16620); details: at 1 µM
[4] = biological target: NT-3 growth factor receptor (Homo sapiens) (UniProt Q16288); details: at 0.1 µM
[5] = biological target: NT-3 growth factor receptor (Homo sapiens) (UniProt Q16288); details: at 1 µM
[6] = biological target: T1, Tyrosine-protein kinase TXK (Homo sapiens) (UniProt P42681); details: at 0.1 µM
T1 sequence (whole entry): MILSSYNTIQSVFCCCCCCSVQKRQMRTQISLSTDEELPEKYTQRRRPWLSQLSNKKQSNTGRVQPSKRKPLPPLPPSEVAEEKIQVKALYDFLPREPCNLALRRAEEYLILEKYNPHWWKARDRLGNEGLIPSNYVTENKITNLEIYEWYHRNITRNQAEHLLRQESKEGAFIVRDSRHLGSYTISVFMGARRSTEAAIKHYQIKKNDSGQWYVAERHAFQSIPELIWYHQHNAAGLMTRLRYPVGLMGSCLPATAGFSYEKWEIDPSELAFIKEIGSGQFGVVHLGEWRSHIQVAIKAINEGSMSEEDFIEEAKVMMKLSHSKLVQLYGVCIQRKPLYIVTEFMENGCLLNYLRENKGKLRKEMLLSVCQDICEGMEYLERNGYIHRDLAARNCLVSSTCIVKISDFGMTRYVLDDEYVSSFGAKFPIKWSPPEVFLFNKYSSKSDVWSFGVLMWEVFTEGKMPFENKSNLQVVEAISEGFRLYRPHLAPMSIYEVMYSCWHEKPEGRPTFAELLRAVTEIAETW

[7] = biological target: T1, Tyrosine-protein kinase TXK (Homo sapiens); details: at 1 µM
[8] = biological target: Non-receptor tyrosine-protein kinase TYK2 (Homo sapiens) (UniProt P29597); details: at 0.1 µM;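 note: each value is a mean of the inhibition readings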
[9] = biological target: T2, Dual specificity protein kinase TTK (Homo sapiens) (UniProt P33981); details: at 1 µM;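 note: reported figures are mean TTK inhibition at 1 µM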
T2 sequence (whole entry): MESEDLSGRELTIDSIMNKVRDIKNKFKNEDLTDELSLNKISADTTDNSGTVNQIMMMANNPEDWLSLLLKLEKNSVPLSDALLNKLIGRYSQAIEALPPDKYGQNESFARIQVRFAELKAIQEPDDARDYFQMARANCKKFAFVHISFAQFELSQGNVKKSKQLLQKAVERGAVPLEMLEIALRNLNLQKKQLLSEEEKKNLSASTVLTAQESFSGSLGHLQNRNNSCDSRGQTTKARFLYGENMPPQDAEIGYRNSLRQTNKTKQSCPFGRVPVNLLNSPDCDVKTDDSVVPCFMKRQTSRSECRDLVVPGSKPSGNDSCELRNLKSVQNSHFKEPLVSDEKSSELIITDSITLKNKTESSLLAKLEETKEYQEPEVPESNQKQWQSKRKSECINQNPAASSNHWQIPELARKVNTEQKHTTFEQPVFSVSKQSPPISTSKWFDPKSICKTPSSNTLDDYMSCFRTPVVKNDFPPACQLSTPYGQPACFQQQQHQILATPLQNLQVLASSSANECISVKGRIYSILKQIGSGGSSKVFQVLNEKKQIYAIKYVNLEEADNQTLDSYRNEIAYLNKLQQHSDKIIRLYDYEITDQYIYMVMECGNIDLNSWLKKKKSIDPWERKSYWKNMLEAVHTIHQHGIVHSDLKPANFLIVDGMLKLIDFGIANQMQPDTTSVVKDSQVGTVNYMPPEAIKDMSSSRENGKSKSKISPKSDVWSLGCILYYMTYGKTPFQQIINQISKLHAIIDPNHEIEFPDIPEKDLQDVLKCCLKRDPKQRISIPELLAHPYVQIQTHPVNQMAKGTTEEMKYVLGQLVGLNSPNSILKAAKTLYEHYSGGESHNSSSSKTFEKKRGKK

[10] = biological target: T3, Aurora kinase A (Homo sapiens) (UniProt O14965); details: at 0.1 µM;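 note: each reported value is a mean percent inhibition of Aurora-A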
T3 sequence (whole entry): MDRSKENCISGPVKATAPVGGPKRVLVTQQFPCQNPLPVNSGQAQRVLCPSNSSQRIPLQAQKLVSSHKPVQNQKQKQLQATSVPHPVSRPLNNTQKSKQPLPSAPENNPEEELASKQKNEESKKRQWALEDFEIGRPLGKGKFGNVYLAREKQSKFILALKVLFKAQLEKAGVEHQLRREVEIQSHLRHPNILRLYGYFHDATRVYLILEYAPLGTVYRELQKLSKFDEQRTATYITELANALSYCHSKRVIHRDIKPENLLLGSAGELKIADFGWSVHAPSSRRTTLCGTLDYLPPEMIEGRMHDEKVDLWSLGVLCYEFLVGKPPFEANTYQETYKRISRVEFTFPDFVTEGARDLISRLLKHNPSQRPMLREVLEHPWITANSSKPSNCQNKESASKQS

Sequence of High affinity nerve growth factor receptor (Homo sapiens) (P04629 33-796 limits assumed): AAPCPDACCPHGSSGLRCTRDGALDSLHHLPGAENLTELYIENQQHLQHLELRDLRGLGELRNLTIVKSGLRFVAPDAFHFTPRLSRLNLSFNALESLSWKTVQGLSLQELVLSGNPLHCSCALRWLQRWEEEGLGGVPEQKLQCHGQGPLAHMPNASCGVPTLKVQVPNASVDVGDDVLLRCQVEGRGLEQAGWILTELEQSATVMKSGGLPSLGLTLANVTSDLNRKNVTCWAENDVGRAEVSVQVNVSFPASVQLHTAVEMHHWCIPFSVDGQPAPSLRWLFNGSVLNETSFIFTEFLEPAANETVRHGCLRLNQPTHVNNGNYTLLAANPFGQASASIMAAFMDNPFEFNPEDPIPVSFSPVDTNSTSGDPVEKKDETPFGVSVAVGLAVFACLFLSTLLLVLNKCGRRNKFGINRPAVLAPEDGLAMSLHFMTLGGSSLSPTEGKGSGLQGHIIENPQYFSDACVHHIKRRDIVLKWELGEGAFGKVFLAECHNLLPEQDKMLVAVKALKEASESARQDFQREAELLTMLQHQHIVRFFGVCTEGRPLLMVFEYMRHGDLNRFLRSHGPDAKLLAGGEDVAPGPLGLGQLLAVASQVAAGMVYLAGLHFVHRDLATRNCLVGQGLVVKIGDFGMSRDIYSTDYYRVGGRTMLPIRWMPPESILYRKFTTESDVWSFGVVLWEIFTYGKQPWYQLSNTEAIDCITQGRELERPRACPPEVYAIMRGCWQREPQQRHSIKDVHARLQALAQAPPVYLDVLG
Sequence of Non-receptor tyrosine-protein kinase TYK2 (Homo sapiens) (P29597 whole entry): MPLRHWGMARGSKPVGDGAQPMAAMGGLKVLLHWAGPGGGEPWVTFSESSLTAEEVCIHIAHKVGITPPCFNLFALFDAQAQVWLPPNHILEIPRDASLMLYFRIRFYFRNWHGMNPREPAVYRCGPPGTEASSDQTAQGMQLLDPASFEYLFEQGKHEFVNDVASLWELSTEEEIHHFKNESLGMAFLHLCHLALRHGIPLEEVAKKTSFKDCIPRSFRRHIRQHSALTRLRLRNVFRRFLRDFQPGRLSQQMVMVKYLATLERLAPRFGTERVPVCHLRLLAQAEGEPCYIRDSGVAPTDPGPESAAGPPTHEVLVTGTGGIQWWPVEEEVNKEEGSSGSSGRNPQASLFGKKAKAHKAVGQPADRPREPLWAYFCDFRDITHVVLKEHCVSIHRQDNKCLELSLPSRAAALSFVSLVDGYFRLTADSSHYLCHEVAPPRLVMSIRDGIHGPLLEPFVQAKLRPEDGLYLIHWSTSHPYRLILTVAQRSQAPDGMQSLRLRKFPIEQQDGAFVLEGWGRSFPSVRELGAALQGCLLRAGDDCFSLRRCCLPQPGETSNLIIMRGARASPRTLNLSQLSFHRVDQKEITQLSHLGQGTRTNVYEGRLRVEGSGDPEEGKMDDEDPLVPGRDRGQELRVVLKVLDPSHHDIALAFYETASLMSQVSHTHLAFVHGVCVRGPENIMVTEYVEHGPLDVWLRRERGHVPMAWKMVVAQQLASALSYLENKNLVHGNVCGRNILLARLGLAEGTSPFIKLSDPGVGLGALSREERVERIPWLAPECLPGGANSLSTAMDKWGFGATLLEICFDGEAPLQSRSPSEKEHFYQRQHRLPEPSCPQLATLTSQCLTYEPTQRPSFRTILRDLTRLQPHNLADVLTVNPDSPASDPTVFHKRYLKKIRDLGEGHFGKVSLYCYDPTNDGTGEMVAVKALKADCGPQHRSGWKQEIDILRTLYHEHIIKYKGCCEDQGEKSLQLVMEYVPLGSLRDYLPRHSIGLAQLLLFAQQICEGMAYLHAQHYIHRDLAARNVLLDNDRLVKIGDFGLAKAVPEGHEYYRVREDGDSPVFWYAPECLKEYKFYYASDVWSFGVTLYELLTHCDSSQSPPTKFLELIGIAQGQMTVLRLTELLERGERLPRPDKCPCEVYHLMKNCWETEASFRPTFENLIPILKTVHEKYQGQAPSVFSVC
Sequence of NT-3 growth factor receptor (Homo sapiens) (Q16288 32-839 limits assumed): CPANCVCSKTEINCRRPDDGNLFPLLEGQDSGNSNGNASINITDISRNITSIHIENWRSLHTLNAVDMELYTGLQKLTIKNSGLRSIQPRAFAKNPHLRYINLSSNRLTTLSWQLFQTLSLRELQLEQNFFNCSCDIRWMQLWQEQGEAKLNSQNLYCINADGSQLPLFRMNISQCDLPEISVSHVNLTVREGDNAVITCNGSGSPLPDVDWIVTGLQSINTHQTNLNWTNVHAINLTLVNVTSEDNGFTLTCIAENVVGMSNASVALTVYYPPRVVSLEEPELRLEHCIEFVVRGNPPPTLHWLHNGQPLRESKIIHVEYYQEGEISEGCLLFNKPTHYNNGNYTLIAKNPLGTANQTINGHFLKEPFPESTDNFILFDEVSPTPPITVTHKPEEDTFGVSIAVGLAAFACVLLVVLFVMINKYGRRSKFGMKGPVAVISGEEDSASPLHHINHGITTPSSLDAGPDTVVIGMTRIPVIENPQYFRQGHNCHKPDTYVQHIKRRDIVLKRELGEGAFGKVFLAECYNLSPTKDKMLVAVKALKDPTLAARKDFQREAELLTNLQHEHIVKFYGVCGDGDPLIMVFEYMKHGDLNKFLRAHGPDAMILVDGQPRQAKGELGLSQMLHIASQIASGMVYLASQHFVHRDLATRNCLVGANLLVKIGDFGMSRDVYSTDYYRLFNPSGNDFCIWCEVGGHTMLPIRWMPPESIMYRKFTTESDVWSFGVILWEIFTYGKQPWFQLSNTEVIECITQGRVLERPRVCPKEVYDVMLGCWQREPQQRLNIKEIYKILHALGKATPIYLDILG
Sequence of BDNF/NT-3 growth factors receptor (Homo sapiens) (Q16620 32-822 limits assumed): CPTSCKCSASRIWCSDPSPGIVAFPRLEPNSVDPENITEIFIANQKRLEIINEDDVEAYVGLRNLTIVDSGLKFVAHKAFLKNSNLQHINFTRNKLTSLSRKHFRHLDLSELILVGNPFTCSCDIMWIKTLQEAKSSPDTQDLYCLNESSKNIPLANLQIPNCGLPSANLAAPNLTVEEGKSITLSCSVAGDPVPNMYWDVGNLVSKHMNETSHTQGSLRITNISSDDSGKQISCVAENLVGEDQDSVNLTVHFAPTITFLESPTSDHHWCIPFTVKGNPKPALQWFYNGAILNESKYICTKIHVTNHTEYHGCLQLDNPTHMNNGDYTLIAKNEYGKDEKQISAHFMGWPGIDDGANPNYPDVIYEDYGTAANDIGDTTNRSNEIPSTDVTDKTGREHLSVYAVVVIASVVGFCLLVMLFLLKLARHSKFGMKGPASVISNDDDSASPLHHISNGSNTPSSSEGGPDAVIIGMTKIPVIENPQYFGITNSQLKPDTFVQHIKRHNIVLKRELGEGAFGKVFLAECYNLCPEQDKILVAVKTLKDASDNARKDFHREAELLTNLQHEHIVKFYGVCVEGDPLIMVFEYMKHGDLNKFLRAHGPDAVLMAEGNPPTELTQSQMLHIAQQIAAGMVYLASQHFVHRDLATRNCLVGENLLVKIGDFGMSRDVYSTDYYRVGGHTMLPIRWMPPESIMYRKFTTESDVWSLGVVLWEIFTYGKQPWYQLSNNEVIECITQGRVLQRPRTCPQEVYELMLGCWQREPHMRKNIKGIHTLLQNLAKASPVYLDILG

Row | SMILES | inhibition [1] | inhibition [2] | inhibition [3] | inhibition [4] | inhibition [5] | inhibition [6] | inhibition [7] | inhibition [8] | inhibition [9] | inhibition [10]
1 | NS(=O)(=O)c1ccc(N/N=C2\C(=O)Nc3ccc(C(=O)NCc4ccncc4)cc32)cc1 | 33.7% | 13% | 60% | 19.2% | 66.2% | 2.66% | 5.17% | -8.31% | 69.2% | 6.11%
2 | CN1CCC(C(=O)Nc2n[nH]c3nc(-c4ccc(O)cc4)c(Br)cc23)CC1 | 1.2% and 2.04% | 2.51% and 1.42% | 3.32% and 2.74% | 3.04% and 2.59% | 4.91% and 0.79% | -0.5% and 4.86% | -0.68% and 3.3% | -2.31% and 0.31% | 19% and 6.37% | -1.93% and 2.95%
3 | CS(=O)(=O)Nc1ccc(-c2cc(-c3ccccc3)cc(C(N)=O)c2N)cc1 | 3.74% | 1.96% | 2.61% | 1.09% | 0.08% | 0.48% | 2.13% | -1.8% | 3.01% | 1.29%
4 | CS(=O)(=O)CCNCc1ccoc1-c1ccc2ncnc(Nc3ccc(OCc4ccccc4)cc3)c2c1 | 1.88% | 1.72% | 4.41% | 2.02% | 1.74% | 0.41% | 1.96% | 1.14% | 5.58% | 3.55%
5 | Nc1nccc(-c2c(-c3ccc(F)cc3)ncn2C2CCNCC2)n1 | -2.46% and 2.61% | -1.2% and 0.85% | -0.92% and 0.76% | -2.82% and 1.09% | -1.78% and 1.96% | -1.02% and 1.02% | -0.81% and 3.65% | 0.9% and -0.21% | -1.76% and -0.14% | -4.27% and 0.74%
6 | COc1ccc(Nc2ncc(-c3ccccc3)o2)cc1OC | 14.1% | 2.88% | 27.1% | 2.7% | 27.1% | 4.28% | 17.8% | 0.66% | 1.06% | 9.76%
7 | CS(=O)(=O)Nc1ccc(-c2ccc3c(NC(=O)C4CC4)n[nH]c3c2)cc1 | 3.27% | 2.22% | 5.91% | 2.1% | 9.06% | 2.62% | 5.31% | -0.89% | 11.9% | 2.55%
8 | CC1(C)CC(n2cnc(-c3ccc(F)cc3)c2-c2ccnc(N)n2)CC(C)(C)N1 | 0.77% | 1.16% | 2.03% | 0.21% | 2.79% | 0.09% | 0.75% | 1% | 1.53% | -0.03%
9 | Cc1ccc(-c2cc3c(NC(=O)C4CC4)ncnc3o2)cc1 | 1.15% | 1.73% | 4.58% | 2.91% | 4.4% | 3.92% | 8.76% | -1.91% | 10.2% | 3.75%
10 | CN1CCN(Cc2ccc(-c3cc4ncnc(Nc5ccc(OCc6cccc(F)c6)c(Cl)c5)c4s3)o2)CC1 | 3.16% and 2.15% | 3.04% and 3.64% | 2.54% and 4.97% | 2.27% and 4.29% | 3.84% and 5.78% | -1.05% and 3.1% | 5.76% and 4.28% | -2.41% and -3.9% | 8.37% and 11.4% | 1.75% and 2.97%
11 | CNC(=O)c1ncccc1Nc1nc(Nc2cc3c(cc2OC)CCCN3C(=O)CN(C)C)nc2[nH]ccc12 | 6.12% | 3.17% | 5.34% | 2.2% | 5.36% | 3.73% | 1.5% | -3.3% | 35.2% | 2.64%
12 | CN(C)CCNC(=O)Nc1ccc(N(C)c2ccnc(Nc3ccc(CS(C)(=O)=O)cc3)n2)cc1 | 7.1% | 2.82% | 9.09% | 4.45% | 11.9% | 8.39% | 34.3% | -2.14% | 11.4% | 13.7%
13 | COc1cccc(-n2ncc3c(N/N=C/c4ccc(C(=O)NCCN(C)C)cc4)ncnc32)c1 | 12.1% | 5.53% | 26.5% | 3.96% | 20.7% | 7.49% | 29.4% | -5.03% | 11.6% | 8.37%
14 | CN1CCC(n2cnc(-c3ccc(F)cc3)c2-c2ccnc(NCCO)n2)CC1 | 2.02% | 2.35% | 6.67% | 4.76% | 5.91% | 2.5% | 2.52% | -3.21% | 2.05% | 1.7%
15 | COc1ccccc1-c1cc(/C=C2\C(=O)Nc3ncc(Br)cc32)cc(Br)c1O | 61.7% | 38.7% | 89.2% | 41.7% | 93.9% | 3.05% | 6.65% | -5.9% | 9.88% | 13.4%
16 | CCn1c(-c2nonc2N)nc2cncc(C(=O)NCCNC)c21 | 3.09% | 3.03% | 5.31% | 3.96% | 3.4% | -1.02% | 1.12% | -3.39% | 10.5% | 3.09%
